Test system: Vero E6 infected with SARS-CoV-2
Assay: inhibition of SARS-CoV-2 cytopathic effect; higher = more antiviral protection, active = above 15
Conditions: 48 h

Measured: inhibition of SARS-CoV-2 cytopathic effect

CN(C)[C@@H]1CCc2[nH]c3ccc(NC(=O)c4ccc(F)cc4)cc3c2C1
inactive: 1 nM -0.2% | 8.33 nM 0.81% | 100 nM 1.23% | 833.33 nM 3.46% | 10000 nM 4.97%

Oc1c(I)cc(Cl)c2cccnc12 [clioquinol]
inactive: 1 nM -4.79% | 8.33 nM -6.61% | 100 nM -4.78% | 833.33 nM -5.93% | 10000 nM -9.21%

COc1cc2c(cc1OC)CN(C(=O)[C@@H](NCc1ccncc1)C(C)(C)C)CC2
inactive: 1 nM 2.06% | 8.33 nM 3.28% | 100 nM 2.93% | 833.33 nM 1.04% | 10000 nM 1.19%

CN(Cc1ccccc1)C(=O)[C@H](Cc1ccc2ccccc2c1)NC(=O)[C@@H]1C[C@@H](O)CN1C(=O)c1cn(C)c2ccccc12
inactive: 1 nM 1.18% | 8.33 nM 4.31% | 100 nM 3.48% | 833.33 nM 1.69% | 10000 nM 1.87%

CCS(=O)(=O)c1ccc2oc(-c3ccc4ccccc4c3)nc2c1 [ezutromid]
inactive: 1 nM 3.38% | 8.33 nM 0.67% | 100 nM -1.92% | 833.33 nM 2.64% | 10000 nM 1.18%

Oc1cc2c(cc1O)C(c1ccccc1)CNCC2 (stereo not given)
inactive: 1 nM 3.06% | 8.33 nM 1.73% | 100 nM 1.53% | 833.33 nM 1.32% | 10000 nM 0.48%

C=CC(=O)Nc1cccc(Nc2nc(Nc3ccc(NC4CN(CCF)C4)cc3OC)ncc2C(F)(F)F)c1
inactive: 1 nM 0.89% | 8.33 nM 1.87% | 100 nM 7.9% | 833.33 nM -5.81% | 10000 nM -24.6%

— the supplement of paper PMC13380429
